A selection: hits, their analogues and other compounds. The true share with any hit is near 2.2%.
CRFBP-R2 agonist – agonists of CRF-BP/CRF-R2 complex, primary screen, cell-based, HEK293, calcium dye fluorescence, uHTS | calcium dye fluorescence (FLIPR); percent of saturating CRF peptide response | activation, % at 13.2 µM | actives 0.46% (n = 350,000) | CRF-binding protein / CRF receptor 2 complex (human);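 active means activation of at least 50%, plus an integration ratio under a set limit after plate pattern correction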;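 further: plate controls were neutral control wells without compound for no effect and CRF at EC100 for full effect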
RTF Ca sens inh – cardiac RTF calcium sensitivity inhibitors, primary screen, biochemical, IANBD-TnC fluorescence, EC70 calcium. actives 0.12% (n = 340,000). IANBD-labeled cardiac RTF, Ca2+ fluorescence. Troponin I, cardiac muscle (Homo sapiens) + Troponin T, cardiac muscle (Homo sapiens) + …. inhibition, % at 7.15 µM;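 active means inhibition above the mean inhibition of all tested compounds plus 3 SD, cut at about 17% in these data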;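 further: assay run at fixed EC70 calcium of 1.6 mM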
CRFR2-BP antag – antagonists of CRF-BP/CRF-R2 complex, primary screen, cell-based, HEK293, calcium dye fluorescence, uHTS; inhibition, % at 11.8 µM; CRF-induced calcium fluorescence; actives 0.59% (n = 350,000);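 active means inhibition of the ligand-induced calcium signal above about 50% at the single tested concentration, limit read from the data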
cardiac RTF act – cardiac RTF calcium sensitivity activators, primary screen, biochemical, IANBD-TnC fluorescence, EC20 calcium; activation, % at 7.2 µM; actives 0.24% (n = 340,000); IANBD-labeled TnC RTF fluorescence at EC20 calcium; 0% EC20 calcium, 100% full calcium; Troponin I, cardiac muscle (Homo sapiens) + Troponin T, cardiac muscle (Homo sapiens) + …;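 active means activation above the mean over all tested compounds plus 3 SD, cut at about 30% in these data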;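 further: rise in fluorescence read as greater calcium sensitivity of cardiac thin filaments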
Myeloid diff MLP – induction of myeloid progenitor differentiation, primary screen, cell-based, flow cytometry, MLPCN library; ER-HoxA9 myeloid progenitors, lysozyme-GFP differentiation; calls only at 10 µM; actives 1% (n = 360,000);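 active means normalized GFP-positive differentiation at or above the plate's own cutoff, the solvent-only control mean plus 3 SD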;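 further: cells exposed to compound for four days before flow analysis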
The depositor's hits bear a star; i = inactive; u = inconclusive; x = no result shown; + = active, no number.

SMILES	CRFBP-R2 agonist	RTF Ca sens inh	CRFR2-BP antag	cardiac RTF act	Myeloid diff MLP
CCc1ccc(NC(=O)Cn2nc(C(=O)O)c3ccccc3c2=O)cc1	3	-31	58*	3	i
O=[N+]([O-])c1ccc(Nc2ccccc2O)c([N+](=O)[O-])c1	1	x	13	x	+
CC(CCl)n1c(=O)c2ccccc2n1C(=O)c1ccccc1 (stereo not drawn)	x	x	x	x	i
O=c1c(Cl)c(Cl)cnn1Cc1nnc(-c2ccccc2Br)o1	157*	-21	-220	0	u
CN(CC(=O)NCc1ccc(F)cc1)S(=O)(=O)c1ccc(Br)s1	-1	-24	72*	1	i
O=C(Nc1ccnn1C1CCN(Cc2ccc3nonc3c2)CC1)c1cccc(F)c1	-1	3	-6	11	i
O=c1oc2ccccc2c(Nc2cc3ccccc3cc2O)c1[N+](=O)[O-]	6	1	34	3	x
O=C(CSc1ccc(Cl)cc1)NCc1ccco1	-2	-12	-4	-2	i
Cc1c(NC2=C(Cl)C(=O)N(c3ccccc3Cl)C2=O)c(=O)n(-c2ccccc2)n1C	2	4	53*	4	i
c1ccn2cc(CSc3nnc4ccccn34)nc2c1	0	-4	3	4	i
COc1ccc(CCNC(=O)CN(Cc2ccc(Cl)cc2)S(C)(=O)=O)cc1	-2	-1	3	0	i
Clc1ccccc1OCc1nnc(-c2ccccc2Br)o1	1	2	9	-3	i
O=C(NCCN1CCOCC1)C1CC(=O)N(c2ccc(Cl)cc2)C1 (stereo not drawn)	-1	-4	17	0	i
COCCn1nnnc1C(c1ccccc1)N1CCN(c2ccccc2)CC1 (stereo not drawn)	-2	7	52*	1	i
COC(=O)c1ccc2c(c1)c(-c1ccccc1)c(-c1ccccc1)n2C	0	-4	11	-3	i
COc1ccc(-c2cc(NC(C)=O)c3ncc(-c4ccc(F)cc4)n3c2)cc1OC	x	x	x	x	i
Cc1cc(S(=O)(=O)Nc2ccc(C(=O)NCC(C)(C)N3CCOCC3)cc2)ccc1F	0	-9	54*	0	i
COc1ccc(-c2c[n+]3c4n2CCCCC4=C(c2ccccc2)C3)cc1	-4	-6	52*	0	i
COc1ccc(NC(=O)c2nc3nccc(C)n3n2)cc1S(=O)(=O)N1CCOCC1	0	-5	108*	-4	i
COc1ccc(CCNC(=O)c2cc(=O)n(C)c(=O)n2C)cc1OC	0	1	8	-9	i
Cc1cccc2[nH]c3c(N4CC=C(c5ccc(F)cc5)CC4)ncnc3c12	-3	x	1	x	i
CC1C(=O)C(C)C(c2cccs2)NC1c1cccs1 (stereo not drawn)	-2	-8	57*	-5	i
Cc1cc2c(NS(=O)(=O)c3ccc(F)cc3)cccc2nn1	0	x	113*	x	i
COc1ccc(C(C(=O)Nc2ccc(F)cc2)N2CCN(c3cccc(C(F)(F)F)n3)CC2)cc1 (stereo not drawn)	x	x	x	x	i
CCN1/C(=C/C(C)=O)Sc2ccc(OC)cc21	-1	4	14	0	i
SMILES	CRFBP-R2 agonist	RTF Ca sens inh	CRFR2-BP antag	cardiac RTF act	Myeloid diff MLP
CCOc1ccccc1N1CCN(C(=O)Cc2ccc(S(=O)(=O)N3CCOCC3)s2)CC1	0	-8	101*	2	i
COc1ccc(NC(=O)CC(C)NCCCN2CCCC2=O)cc1 (stereo not drawn)	0	-11	-2	2	+
COc1ccc(OC)c(C=Nc2ccccc2-c2nc3ccccc3[nH]2)c1	0	-13	2	0	i
Nc1ccc2nc(-c3ccccc3)[nH]c2c1	0	16	-5	1	+
Cc1cc(Br)ccc1NC(=O)CNC(=O)c1cnn(C)c1	0	-9	-4	2	i
COc1cccc(CN(C)C(=O)CN2C(=O)NC(c3ccccc3)(c3ccccc3)C2=O)c1	0	-4	-8	-1	i
CCCN(CCC)C(=O)Cn1c(=O)c2sccc2n2c(=S)sc(-c3ccccc3)c12	3	-11	-8	1	+
